This is an account of results in PubChem BioAssay.

Activity calls are given as the source filed them. Unless noted, the rule behind the calls is not given here.

Assay [1] is described as follows: circadian clock period modulators, cell-based, LOPAC library, luminescence reporter (AID 2774).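 Note: values are relative to mean of DMSO wells on each plate.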 Particulars: circadian reporter cells, at 7 µM, actives lie on both sides.
Assay [2] relates to Hepatitis C virus NS3 helicase. The assay is described as follows: HCV NS3 helicase inhibitors, primary screen, biochemical, fluorescence polarization, LOPAC1280 library (AID 687035; in the data active = inhibition above about 37%). Particulars: Purified HCV NS3 helicase, Cy5-dT15 ssDNA binding fluorescence polarization; stronger effect = higher value; concentration not given here.
Assay [3] is described as follows: Cy5 fluorescence quenching or enhancement artefacts, artefact control for HCV NS3 helicase inhibitor project, biochemical, LOPAC1280 (AID 687037). Particulars: Cy5-DNA-NS3h complex fluorescence interference counterscreen. (In general: Counterscreens check selectivity or assay interference.)
A short description of assay [4]: sensitizers of A549 cells to miR-34 induction, primary screen, imaging, A549 dox-inducible miR-34, nuclei and caspase counts (AID 1347080;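 active = compounds whose cell count with miR-34 switched on is under 0.7 times the count with it off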). Particulars: A549 miR-34 inducible, Hoechst nuclei count, 48 h.
The nature of assay [5]: phospholipid biosynthesis inhibitors in animal cells, primary screen, cell-based, LOPAC library, screen 4 (AID 1347384). As to conditions: phospholipid biosynthesis inhibition screen, at 10 µM.
The nature of assay [6]: viability rescue of complex I mutant cybrids, primary screen, cell-based, galactose medium, ATP luminescence (AID 1645843;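 active = z-score of at least 1.8 in each of two replicates, scored against plate mean and spread of sample wells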;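 note: positive z means more ATP and so rescue of galactose-driven cybrid death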). As to conditions: complex I mutant cybrid cells, 72 h, stronger effect = higher value.
Setting [7] is: stronger effect = lower value, cell number ratio, induced over uninduced.
Where [8] appears, read: measured here: relative caspase fold change +Dox/-Dox.
[9] abbreviates: measured here: total cells with miR-34 induction, stronger effect = lower value.
Setting [10] is: measured here: total cells without miR-34 induction.

One may read the inhibition as the relative decrease from the control value, in per cent. Turning to `O=C1C2C=CC=CC2=NC(=S)N1CCN1CCC(=C(c2ccc(F)cc2)c2ccc(F)cc2)CC1` (stereo unspecified), in assay [1], the period change is -0.295 h (inactive). For the same compound, in assay [2], the inhibition was 1% (inactive). Moreover, the fluorescence ratio (interference) in assay [3] is 1 (inactive). The fold change was 0.996 (inactive) in assay [4] (setting [7]) and 1.03 in assay [4] (setting [8]). The cell count was 9730 in assay [4] (setting [9]) and 9760 in assay [4] (setting [10]). Further, the compound was classed as inactive in assay [5]. Besides, in assay [6], the z-score was -0.96 (inactive).

Take `COC(=O)C(C)(N)Cc1ccc(O)cc1` (stereo unspecified): in assay [1], the period change was -0.015 h (inactive). For the same compound, in assay [2], the inhibition was -3% (inactive). Moreover, in assay [3], the fluorescence ratio (interference) was 1 (inactive). The figures for the fold change in assay [4] (setting [7]) and in assay [4] (setting [8]) were 1.04 (inactive) and 1.45, respectively. The cell count in assay [4] (setting [9]) came out at 10900; in assay [4] (setting [10]) it was 10400. In assay [5], the result was inactive. Moreover, the z-score in assay [6] was 0.39 (inactive).

`N#C/C(=C\c1ccc(O)c(O)c1)C(=O)NCCc1ccccc1`: the period change in assay [1] was -0.04 h (inactive). The inhibition in assay [2] is 2% (inactive). In addition, the fluorescence ratio (interference) in assay [3] was 0.9 (inactive). The values for the fold change in assay [4] (setting [7]) and in assay [4] (setting [8]) were 1.09 (inactive) and 0.996, respectively. Besides, the cell count was found to be 7900 in assay [4] (setting [9]) and 7250 in assay [4] (setting [10]). In assay [5], the result was inactive. For the same compound, the z-score in assay [6] was -1.06 (inactive).

`COc1ccc2c(c1)CCC1C2CC[C@@]2(C)C1CC[C@@H]2NCCCCCCN1C(=O)C=CC1=O` (stereo partly specified): the period change in assay [1] is -0.255 h (inactive). The inhibition in assay [2] was 5% (inactive). The fluorescence ratio (interference) in assay [3] is 0.8 (active). The fold change in assay [4] (setting [7]) is 1.05 (inactive); in assay [4] (setting [8]) it was 1.05. The cell count in assay [4] (setting [9]) turned out to be 9380; in assay [4] (setting [10]), 8930. Besides, the compound was classed as inactive in assay [5]. The z-score in assay [6] was 0.035 (inactive).

For the compound `CC(=O)SCC[N+](C)(C)C`, the period change in assay [1] is 0.015 h (inactive). Also, the inhibition in assay [2] is 0% (inactive). Also, in assay [3], the fluorescence ratio (interference) was 1 (inactive). For the same compound, the fold change in assay [4] (setting [7]) was 1.01 (inactive); in assay [4] (setting [8]), 2.3. Moreover, the cell count stood at 10500 in assay [4] (setting [9]) and 10400 in assay [4] (setting [10]). Further, in assay [5], the compound was called inactive. In addition, the z-score in assay [6] was 0.495 (inactive).

As to `Cn1cc(C(F)(F)F)nc1-c1ccc(OCC(O)CNCCOc2ccc(O)c(C(N)=O)c2)cc1` (stereo unspecified), in assay [1], the period change is -0.065 h (inactive). Besides, in assay [2], the inhibition was 0% (inactive). Moreover, the fluorescence ratio (interference) in assay [3] is 1 (inactive). The fold change is 0.893 (inactive) in assay [4] (setting [7]) and 1.45 in assay [4] (setting [8]). For the same compound, the cell count in assay [4] (setting [9]) was found to be 9830; in assay [4] (setting [10]), 11000. For the same compound, the result in assay [5] was inactive. For the same compound, the z-score in assay [6] was -0.695 (inactive).

As to `CN1CC(O)C(O)C(O)C1CO` (stereo unspecified), in assay [1], the period change is 0.06 h (inactive). For the same compound, the inhibition in assay [2] is -3% (inactive). Also, the fluorescence ratio (interference) in assay [3] is 1 (inactive). Moreover, the fold change in assay [4] (setting [7]) was 0.95 (inactive); in assay [4] (setting [8]) it was 1.01. In addition, the cell count stood at 10300 in assay [4] (setting [9]) and 10800 in assay [4] (setting [10]). Moreover, the compound was called inactive in assay [5]. For the same compound, in assay [6], the z-score is 0.28 (inactive).

`Nc1c(S(=O)(=O)O)cc(Nc2ccc(Nc3nc(Cl)nc(Nc4ccc(S(=O)(=O)O)cc4)n3)c(S(=O)(=O)O)c2)c2c1C(=O)c1ccccc1C2=O`: the period change in assay [1] was 0.105 h (inactive). Moreover, the inhibition in assay [2] is 86% (active). In addition, in assay [3], the fluorescence ratio (interference) is 0.7 (active). Also, the fold change in assay [4] (setting [7]) is 1.07 (inactive); in assay [4] (setting [8]), 0.889. The cell count in assay [4] (setting [9]) worked out at 9580; in assay [4] (setting [10]) it was 8990. The compound was called inactive in assay [5]. For the same compound, the z-score in assay [6] is 4.81 (active).

As to `CN(C)C(N)=NCCC[C@H](N)C(=O)O`, in assay [1], the period change is -0.14 h (inactive). For the same compound, in assay [2], the inhibition was -2% (inactive). Further, the fluorescence ratio (interference) in assay [3] was 1 (inactive). The fold change was 0.963 (inactive) in assay [4] (setting [7]) and 1.27 in assay [4] (setting [8]). Further, the cell count in assay [4] (setting [9]) amounted to 9830; in assay [4] (setting [10]), 10200. Moreover, the compound was classed as inactive in assay [5]. For the same compound, the z-score in assay [6] was 0.265 (inactive).

Turning to `NCCS(=O)O`, the period change in assay [1] is 0.035 h (inactive). The inhibition in assay [2] is -3% (inactive). The fluorescence ratio (interference) in assay [3] was 1 (inactive). Moreover, the values for the fold change in assay [4] (setting [7]) and in assay [4] (setting [8]) were 1 (inactive) and 0.978, respectively. Further, the cell count amounted to 10600 in assay [4] (setting [9]) and 10500 in assay [4] (setting [10]). Further, the compound was classed as inactive in assay [5]. In addition, in assay [6], the z-score is 0.415 (inactive).

As for `NCC(O)C1CCCCCCC1` (stereo unspecified), in assay [1], the period change is -0.04 h (inactive). The inhibition in assay [2] was -3% (inactive). In addition, the fluorescence ratio (interference) in assay [3] is 1 (inactive). In addition, the fold change in assay [4] (setting [7]) is 0.963 (inactive); in assay [4] (setting [8]), 1.08. Moreover, the cell count amounted to 9960 in assay [4] (setting [9]) and 10300 in assay [4] (setting [10]). For the same compound, in assay [5], the compound was called inactive. For the same compound, the z-score in assay [6] is 0.085 (inactive).

As for `Nc1nc2[nH]c(=O)cnc2c(=O)[nH]1`, the period change in assay [1] was 0 h (inactive). The inhibition in assay [2] was -5% (inactive). The fluorescence ratio (interference) in assay [3] was 1 (inactive). Further, the values for the fold change in assay [4] (setting [7]) and in assay [4] (setting [8]) were 1.09 (inactive) and 0.997, respectively. Also, the cell count in assay [4] (setting [9]) is 10400; in assay [4] (setting [10]) it was 9560. The result in assay [5] was inactive. For the same compound, the z-score in assay [6] is 0.655 (inactive).

Turning to `Nc1nc2c(nc(Br)n2C2OC3COP(=O)(O)O[C@@H]3C2O)c(=O)[nH]1` (stereo partly specified), the period change in assay [1] is -0.01 h (inactive). Further, in assay [2], the inhibition was -2% (inactive). In addition, the fluorescence ratio (interference) in assay [3] is 1 (inactive). Moreover, the fold change in assay [4] (setting [7]) is 1.05 (inactive); in assay [4] (setting [8]), 1.74. In addition, the cell count in assay [4] (setting [9]) was found to be 10000; in assay [4] (setting [10]), 9530. The call in assay [5] was inactive. Also, the z-score in assay [6] is 0.555 (inactive).

In the case of `NOCC(=O)O`, the period change in assay [1] is -0.075 h (inactive). For the same compound, in assay [2], the inhibition was -1% (inactive). Besides, the fluorescence ratio (interference) in assay [3] was 1 (inactive). The fold change in assay [4] (setting [7]) is 1.12 (inactive); in assay [4] (setting [8]), 1.94. The results for the cell count in assay [4] (setting [9]) and in assay [4] (setting [10]) were 9990 and 8920, respectively. In assay [5], the result was inactive. In assay [6], the z-score was 0.555 (inactive).

Consider `COC1=C(OC)C(=O)c2ccccc2C1=O`, for which the period change in assay [1] was -0.205 h (inactive). Moreover, the inhibition in assay [2] is -1% (inactive). The fluorescence ratio (interference) in assay [3] is 1 (inactive). Also, the fold change is 1.45 (inactive) in assay [4] (setting [7]) and 1.7 in assay [4] (setting [8]). For the same compound, the results for the cell count in assay [4] (setting [9]) and in assay [4] (setting [10]) were 1290 and 890, respectively. Moreover, the outcome in assay [5] was inactive. Besides, the z-score in assay [6] was -1.04 (inactive).

Take `O=C(O)CC1CCCc2ccccc2C1O` (stereo unspecified): the period change in assay [1] is 0.085 h (inactive). In addition, the inhibition in assay [2] was -4% (inactive). Moreover, the fluorescence ratio (interference) in assay [3] is 1 (inactive). Moreover, the figures for the fold change in assay [4] (setting [7]) and in assay [4] (setting [8]) were 1.02 (inactive) and 1.73, respectively. For the same compound, the cell count worked out at 10700 in assay [4] (setting [9]) and 10500 in assay [4] (setting [10]). Further, the compound was classed as inactive in assay [5]. Besides, the z-score in assay [6] was 0.315 (inactive).

In the case of `CN1CCC2(CCN3CCc4c(oc5ccccc45)C3C2)N(C)C1=O` (stereo unspecified), in assay [1], the period change is 0.125 h (inactive). Also, in assay [2], the inhibition is 3% (inactive). Moreover, in assay [3], the fluorescence ratio (interference) is 1 (inactive). In addition, the fold change in assay [4] (setting [7]) is 1.04 (inactive); in assay [4] (setting [8]), 0.751. The cell count was 7560 in assay [4] (setting [9]) and 7300 in assay [4] (setting [10]). In addition, in assay [5], the compound was classed as inactive. The z-score in assay [6] is -0.87 (inactive).

Take `CC(=O)[C@H]1CCC2C3CC=C4C[C@@H](OS(=O)(=O)O)CC[C@]4(C)C3CC[C@@]21C` (stereo partly specified): the period change in assay [1] was 0.02 h (inactive). The inhibition in assay [2] is 1% (inactive). For the same compound, in assay [3], the fluorescence ratio (interference) was 1 (inactive). In addition, the fold change in assay [4] (setting [7]) is 0.987 (inactive); in assay [4] (setting [8]), 1.53. Further, the cell count in assay [4] (setting [9]) was 10100; in assay [4] (setting [10]), 10300. Moreover, in assay [5], the compound was called inactive. Moreover, in assay [6], the z-score is 2.2 (active).

Turning to `NC(CCCP(=O)(O)O)C(=O)O` (stereo unspecified), the period change in assay [1] is 0.105 h (inactive). Further, the inhibition in assay [2] was -3% (inactive). Also, the fluorescence ratio (interference) in assay [3] was 1 (inactive). Besides, the fold change was 1.08 (inactive) in assay [4] (setting [7]) and 1.92 in assay [4] (setting [8]). Moreover, the results for the cell count in assay [4] (setting [9]) and in assay [4] (setting [10]) were 10400 and 9550, respectively. In addition, the compound was classed as inactive in assay [5]. Besides, the z-score in assay [6] is 0.21 (inactive).
